# Compounds without any hit were thinned out: in the full panel of roughly 83,000, 20% have a hit.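 The endpoint reported here, percent growth, reads 100 for growth as untreated, 0 for no net growth and -100 for all cells dead.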 The source made the active and inactive calls. The calls were made as follows: active = growth percent below 10; inactive = the rest.
# System: MDA-MB-468 breast
# Experiment: NCI-60 one-dose screen, 48 h (100 = growth as untreated, 0 = no growth, -100 = all killed)
# Conditions: 10 µM unless noted
row,Structure (SMILES),growth
1,Cc1cc2nc3c4cc(Cl)ccc4n(CC(=S)NCCN(C)C)c3nc2cc1C,-89.3% (active)
2,COc1ccc2c(c1)C(C)Cc1c(Cl)ncnc1N2C (centres undefined),-47.7% (active)
3,Nc1ccc(Sc2ccc([N+](=O)[O-])c3nonc23)cc1,67.3% (inactive)
4,Cc1nc2sc(C(=O)Nc3cccc(Cl)c3C)c(N)c2cc1C(=O)/C=C/c1ccccc1,4.69% (active)
5,Oc1[nH]c2ccc(Cl)cc2c1/C=c1/ccc2c(c1)N=C(c1cccs1)N=2,55.2% (inactive)
6,COc1cc2cc(Oc3ccc(NC(=O)c4cc(C(F)(F)F)cc(C(F)(F)F)c4)cc3)c(C)nc2cc1OCCN1CCOCC1,66.9% (inactive)
7,COc1cccc(-c2cn3c(ccc4ccccc43)n2)c1,34.2% (inactive)
8,Oc1ccc(C#CCOc2ccccc2)cc1CNCCN(Cc1ccccn1)Cc1ccccn1,-10.4% (active)
9,COc1cccc(Cn2c(-c3nonc3N)nc3ccccc32)c1,-12.2% (active)
10,NC1=NN(c2ccccc2)C(=O)/C1=C/c1ccc(Cl)cc1,114% (inactive)
11,COc1ccc(-c2cc(-c3cc(OC)ccc3OC)[nH]c(=O)c2C#N)cc1,37.9% (inactive)
12,COc1cccc(-c2nc3sccn3c2-c2cccc(S(C)(=O)=O)c2)c1,89.1% (inactive)
13,O=C(Nc1ccccc1C(F)(F)F)C1=NCCCCN1,94.8% (inactive)
14,O=C1/C(=N/O)CCc2ccccc21,109% (inactive)
15,CN1CCN(c2ccc(Nc3nc(NCCNS(=O)(=O)c4ccc(Cl)cc4)c4sccc4n3)cc2)CC1,93% (inactive)
16,C/C=C(/C)C(=O)O[C@@H]1CC(C)(C)CC2C34OC(=O)[C@@]21CC[C@@]3(C)[C@]1(C)CCC2C(C)(C)C(=O)CC[C@]2(C)C1C[C@@H]4Cl (some centres undefined),80.5% (inactive)
17,Cc1cccc(C)c1NC(=O)c1sc2nc3c(cc2c1N)C(=O)CCC3,34.3% (inactive)
18,O=c1[nH]c([C@@H]2CCCN2)nc2c1oc1ccc(Cl)cc12,33.6% (inactive)
19,CC1(C)NCCC[C@]2(C)[C@H]3C=CC4=C5C[C@](C)(CO)CC[C@]5(C)CC[C@@]4(C)[C@]3(C)CC[C@@H]12,-79.5% [100 µM] (active)
20,COc1ccc2c(c1)[nH]c(=O)c1c3cc(C)c(C)cc3cn21,7.03% (active)

row,Structure (SMILES),growth
1,CCOC(=O)c1csc(NC(=O)CSc2nc3sc4c(c3c(=O)n2-c2ccc(Cl)cc2)CCCC4)n1,102% (inactive)
2,O=[N+]([O-])c1ccc(C(c2ccccc2)c2ccccc2)cc1,101% (inactive)
3,COc1ccc2[nH]c(=O)c(/C=C/C(=O)c3ccccc3OC)cc2c1,16.7% (inactive)
4,CCOC(=O)c1ccc(N(C=O)CCC(=O)CCl)cc1,40.3% (inactive)
5,NCCN1CCNCC1,95.2% (inactive)
6,O=S(=O)(c1ccc(N/N=C\c2ccccc2Cl)cc1)c1ccc(N/N=C/c2ccccc2Cl)cc1,91.5% (inactive)
7,COC(=O)c1c2c(c(C)[n+]([O-])c1C)C(=O)C=C(NCc1ccc(F)cc1)C2=O,-67% (active)
8,COc1ccc(Cn2cc(Cn3c(=O)c(-c4nc5ccccc5[nH]4)cc4ccccc43)nn2)c(OC)c1OC,13.6% (inactive)
9,Oc1ccc(Cc2ccccc2)c2cccnc12,-21.1% (active)
10,COc1ccccc1-n1c(SCc2cc(OC)c(OC)c(OC)c2)nc2ccc(Cl)cc2c1=O,21.5% (inactive)
11,COC(=O)CCc1c(/C=C2\N=C(c3ccc[nH]3)C=C2OC)[nH]c(C)c1C(=O)OCc1ccccc1,28.5% (inactive)
12,COc1ccc(-c2onc(N)c2-c2cc(OC)c3c(c2)OCO3)cc1,-29.2% (active)
13,NC(N)=Nc1cc2ccccc2c2ccccc12,54.4% (inactive)
14,Nc1n[nH]c2cccc(C#Cc3cccc(NC(=O)c4cccc(OC(F)(F)F)c4)c3)c12,106% (inactive)
15,CCO/C=N/C1=C(C#N)C(c2ccc(Cl)cc2)c2sc3c(CC)cccc3c2O1 (centres undefined),-33.4% (active)
16,Cc1cc([C@@H](C)Nc2ccccc2C(=O)O)c2nc(N3CCOCC3)cc(=O)n2c1,9.76% (active)
17,COc1ccc(-c2nn(-c3cccc(Cl)c3)cc2-c2cc(-c3cccs3)[nH]c(=S)n2)cc1,67.8% (inactive)
18,Cc1cc(O)cc(-c2nn(C)cc2-c2cc(N3CCOCC3)nc(-c3cccnc3)n2)c1,-3.22% (active)
19,O=C1Nc2ccc(Cl)cc2/C1=C/c1cccs1,-4.25% (active)
